Calls of active or inactive are those of the source. Rule as the data show it: active = inhibition above about 28%; inactive = the rest.
Test: StAR promoter reporter inhibitors, counter-screen for LRH-1 inverse agonist project, cell-based, luminescence, high throughput (AID 651611)
Details: StAR promoter luciferase reporter counterscreen, at 3.6 µM, stronger effect = higher value

| Structure (SMILES) | inhibition |
| --- | --- |
| O=C(CSc1nc2[nH]ncc2c(=O)n1-c1ccccc1)c1ccc2c(c1)OCCO2 | 0.39% (inactive) |
| CC(NC(=O)c1ccco1)C(c1cccs1)N1CCN(c2ccccc2)CC1 (stereo not given) | 6.91% (inactive) |
| CCCc1cc(=O)oc2c(C)c(OCC(=O)NCCN3CCOCC3)ccc12 | 6.59% (inactive) |
| CCc1ccc2oc(C(=O)NCc3ccncc3)c(C)c2c1 | -4.67% (inactive) |
| Cc1cc(OCC(=O)Nc2ccc(OCc3ccccc3)cc2)nc(C(C)C)n1 | -0.66% (inactive) |
| CC(=O)/C(=N/Nc1ccccc1[N+](=O)[O-])N1CCCc2ccccc21 | 17.5% (inactive) |
| O=C(C[n+]1ccc(Cc2ccccc2)cc1)Nc1ccc([N+](=O)[O-])cc1Cl | 5.98% (inactive) |
| O=C(Nc1cccc2ccccc12)c1ccc([N+](=O)[O-])o1 | 27.4% (inactive) |
| CCCc1cc(=O)oc2c(C)c(OCC(=O)NC3CC(C)(C)NC(C)(C)C3)ccc12 | 6.86% (inactive) |
| Cc1cccc(NC(=O)c2ccc([N+](=O)[O-])o2)c1C | 24.6% (inactive) |
| Cc1ccc(/C=C2\SC(=S)N(c3c(C)n(C)n(-c4ccccc4)c3=O)C2=O)cc1 | 9.85% (inactive) |
| CC1CC(C)CN(c2cc(N(C)CCO)c([N+](=O)[O-])c3nonc23)C1 (stereo not given) | 13.7% (inactive) |
| CN(C)c1ccc(C=c2c3ccccc3n3c2cc(-c2ccc(Cl)cc2)[n+]3C)cc1 | 5.51% (inactive) |
| COc1ccc(/C=N/NC(=O)c2[nH]c3ccc(Br)cc3c2-c2ccccc2)cc1 | 62.3% (active) |
| CCCc1cc(NCCOCCO)n2c(nc3ccccc32)c1C#N | 4.93% (inactive) |

From PubChem BioAssay
